Experimental data from PubChem BioAssay (NCATS).
A number with no mark means an inactive call. Results filed as inconclusive are left out. The source made the active and inactive calls.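 Rule for the calls, unless noted: active = compounds whose dose series gives a full or clear partial fitted curve of increased nuclear translocation; inconclusive = weak partial curve or effect only at the top dose; inactive = no dose-dependent translocation response.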

Tests used:
[1] = target: Glucocorticoid receptor (Homo sapiens) (UniProt P04150); assay: GR-GFP Redistribution (AID 450); note: potency is the fitted concentration of half-maximal effect
[2] = target: Mitogen-activated protein kinase 10 (Mus musculus) (UniProt Q61831); assay: JNK3 AlphaScreen Assay (AID 530; active = well fitted curve in either direction with a large enough effect, not every such curve was filed as active;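 note: kinase came from lysate of stimulated human HepG2 cells; signal reports phosphorylation of biotinylated GST-cJun 1-79 at Ser73 with 10 µM ATP; series mostly up to about 57 µM; % is set by controls: 0 for no effect and ±100 for the full control effect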)
Procedure, shortened: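 Activity was read by AlphaScreen after JNK3-containing HepG2 lysate (cytokine pre-activated) phosphorylated biotinylated GST-cJun with 10 uM ATP at room temperature. Phospho-Ser73 cJun antibody with Protein-A acceptor beads provided detection.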

[3] = target: 3',5'-cyclic-AMP phosphodiesterase 4B (Homo sapiens) (UniProt Q07343); assay: qHTS Assay for Inhibitors of PDE-IV (AID 607; active = well fitted activation curve with a large enough effect in the main read-out, with a control signal flat, not every such curve was filed as active; note: % of control where 0% means no effect)
Procedure, shortened: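 The readout is membrane depolarisation from a cAMP-sensing CNG channel, detected with a potential dye at ex 535/em 590. Cells were HEK293-derived (endogenous PDE-IV) at 1000 cells/well, titrated up to 22.9 uM final.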

[4] = target: Cytochrome P450 2C9 (Homo sapiens) (UniProt P11712); assay: qHTS Assay for Inhibitors and Substrates of Cytochrome P450 2C9 (AID 883; active = well fitted curve in the direction sought with a large enough effect; an effect the other way counts as inactive or inconclusive; note: nearly all actives have a fitted effect of over 60% in size; note: potency is the fitted concentration of half-maximal effect; for activity change, negative = inhibition: % is set by controls: 0 for no effect and ±100 for the full control effect)
Procedure, shortened: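 Human CYP2C9 (10nM) with Luciferin-H at 100uM (its KM) in 25mM KPO4; compound preincubated 10 min at 37C, then NADPH regeneration for 60 min at 37C. Luciferin read by luminescence after detection reagent; normalized to 57uM sulphaphenazole as full inhibition.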

[5] = target: Cytochrome P450 3A4 (Homo sapiens) (UniProt P08684); assay: qHTS Assay for Activators of Cytochrome P450 3A4 (AID 885; active = well fitted curve in the direction sought with a large enough effect; an effect the other way counts as inactive or inconclusive; note: nearly all actives have a fitted effect of over 65% in size)
Procedure, shortened: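 Activators are scored by enhanced luminescence from CYP3A4 conversion of luciferin-PPXE (25uM, equal to KM) to luciferin, after 60 min at RT with an NADPH-regenerating system.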

[6] = target: Cytochrome P450 2D6 (Homo sapiens) (UniProt P10635); assay: qHTS Assay for Inhibitors and Substrates of Cytochrome P450 2D6 (AID 891; active = well fitted curve in the direction sought with a large enough effect; an effect the other way counts as inactive or inconclusive; note: nearly all actives have a fitted effect of over 60% in size; note: potency is the fitted concentration of half-maximal effect;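 for activity change, negative = inhibition: luciferin methyl ether substrate demethylated by CYP2D6 with NADPH regeneration; % is set by controls: 0 for no effect and ±100 for the full control effect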)
Procedure, shortened: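 Luminescent read-out of luciferin formed by 5 nM human CYP2D6 demethylating 30 uM Luciferin-ME EGE (Km level) over 60 min at room temperature after NADPH regeneration addition. Data normalized to full inhibition by 1.43 uM quinidine.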

[7] = target: DNA dC->dU-editing enzyme APOBEC-3G (Homo sapiens) (UniProt Q9HC16); assay: qHTS for inhibitors of Vif-A3G interactions: Validation (AID 588379; active = well fitted curve in the direction sought with a large enough effect; an effect the other way counts as inactive or inconclusive; note: 0% is about no effect)
Procedure, shortened: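 Yellow fluorescence (Ex 488, Em 500-530) of Vif-coexpressing HeLa A3G-eYFP cells, scanned by Acumen cytometer, reports blocked A3G degradation. Cells plated at 700/well overnight at 37 deg C before compound addition, then a further overnight compound incubation at 37 deg C.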

[8] = target: Glucocorticoid receptor (Homo sapiens) (UniProt P04150); assay: GR-EFC Redistribution (AID 451; calls by dose curve; note: potency is the fitted concentration of half-maximal effect); conditions: CHO-K1 GR-EFC translocation, beta-gal luminescence, 2 h
Procedure, shortened: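 CHO-K1 cells expressing nuclear EA and GR-ED fragments of b-gal; compounds titrated up to 46 uM final, 2 h at 37 C. GR nuclear translocation read as complemented b-gal luminescence after 1 h RT detection.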

[9] = target: Cytochrome P450 2C19 (Homo sapiens) (UniProt P33261); assay: qHTS Assay for Inhibitors and Substrates of Cytochrome P450 2C19 (AID 899; active = well fitted curve in the direction sought with a large enough effect; an effect the other way counts as inactive or inconclusive; note: nearly all actives have a fitted effect of over 60% in size; note: potency is the fitted concentration of half-maximal effect)
Procedure, shortened: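 5 nM human CYP2C19 with 10uM Luciferin-H EGE (at KM) in 50mM KPO4, compound preincubated 10 min at 37C, then NADPH regeneration for 60 min at 37C. Luciferin read by luminescence after detection reagent; normalized to 57uM ketoconazole as full inhibition.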

[10] = target: Tumor susceptibility gene 101 protein (Homo sapiens) (UniProt Q99816); assay: qHTS Assay for Iinhibitors of HIV-1 Budding by Blocking the Interaction of PTAP/TSG101: Hit Validation (AID 651600; active = well fitted curve in the direction sought with a large enough effect; an effect the other way counts as inactive or inconclusive; note: % is set by controls: 0 for no effect and ±100 for the full control effect; nearly all actives have a fitted effect of over 70% in size)
Procedure, shortened: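 Fluorescence polarization binding assay: Tsg101 binding domain (10 uM final) pre-dispensed with compounds, then FITC-labeled PTAP-motif peptide (50 nM final) added; 20 min at r.t. in HEPES pH 7.5 buffer with NaCl, Tween 20, EDTA, TCEP.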

[11] = target: Cytochrome P450 3A4 (Homo sapiens) (UniProt P08684); assay: qHTS Assay for Inhibitors and Substrates of Cytochrome P450 3A4 (AID 884; active = well fitted curve in the direction sought with a large enough effect; an effect the other way counts as inactive or inconclusive; note: potency is the fitted concentration of half-maximal effect; nearly all actives have a fitted effect of over 50% in size)
Procedure, shortened: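 Luminescent readout of luciferin produced by CYP3A4 (20 nM) dealkylation of Luciferin-PPXE, 25 uM (its KM). NADPH-driven reaction ran 60 min at RT after 10 min compound preincubation; data scaled to 57 uM ketoconazole as 100% inhibition.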

Cytochrome P450 2C9 (Homo sapiens), sequence (P11712 whole entry, looked up): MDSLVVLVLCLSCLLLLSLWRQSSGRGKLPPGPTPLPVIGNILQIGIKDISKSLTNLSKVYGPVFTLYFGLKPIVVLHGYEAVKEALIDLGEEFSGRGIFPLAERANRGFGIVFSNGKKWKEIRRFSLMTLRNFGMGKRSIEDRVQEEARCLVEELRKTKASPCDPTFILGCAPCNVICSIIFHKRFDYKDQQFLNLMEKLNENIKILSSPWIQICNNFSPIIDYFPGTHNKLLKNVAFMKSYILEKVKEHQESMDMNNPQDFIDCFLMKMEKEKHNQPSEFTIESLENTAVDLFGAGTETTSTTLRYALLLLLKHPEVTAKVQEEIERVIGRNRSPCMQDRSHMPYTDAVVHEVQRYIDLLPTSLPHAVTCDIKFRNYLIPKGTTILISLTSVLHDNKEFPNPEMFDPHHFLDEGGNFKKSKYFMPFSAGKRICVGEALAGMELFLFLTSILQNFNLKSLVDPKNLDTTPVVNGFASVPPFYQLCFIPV
DNA dC->dU-editing enzyme APOBEC-3G (Homo sapiens), sequence (Q9HC16 whole entry, looked up): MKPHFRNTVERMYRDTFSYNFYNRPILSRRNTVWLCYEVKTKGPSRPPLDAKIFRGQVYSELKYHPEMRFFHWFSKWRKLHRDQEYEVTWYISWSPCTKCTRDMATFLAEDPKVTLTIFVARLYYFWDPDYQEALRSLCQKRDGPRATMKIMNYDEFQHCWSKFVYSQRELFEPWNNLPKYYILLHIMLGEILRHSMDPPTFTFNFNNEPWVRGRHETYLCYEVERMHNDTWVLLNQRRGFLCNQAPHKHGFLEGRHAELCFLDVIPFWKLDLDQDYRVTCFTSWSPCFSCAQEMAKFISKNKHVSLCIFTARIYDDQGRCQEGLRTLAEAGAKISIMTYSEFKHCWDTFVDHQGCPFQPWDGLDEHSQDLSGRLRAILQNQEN
Cytochrome P450 2C19 (Homo sapiens), sequence (P33261 whole entry, looked up): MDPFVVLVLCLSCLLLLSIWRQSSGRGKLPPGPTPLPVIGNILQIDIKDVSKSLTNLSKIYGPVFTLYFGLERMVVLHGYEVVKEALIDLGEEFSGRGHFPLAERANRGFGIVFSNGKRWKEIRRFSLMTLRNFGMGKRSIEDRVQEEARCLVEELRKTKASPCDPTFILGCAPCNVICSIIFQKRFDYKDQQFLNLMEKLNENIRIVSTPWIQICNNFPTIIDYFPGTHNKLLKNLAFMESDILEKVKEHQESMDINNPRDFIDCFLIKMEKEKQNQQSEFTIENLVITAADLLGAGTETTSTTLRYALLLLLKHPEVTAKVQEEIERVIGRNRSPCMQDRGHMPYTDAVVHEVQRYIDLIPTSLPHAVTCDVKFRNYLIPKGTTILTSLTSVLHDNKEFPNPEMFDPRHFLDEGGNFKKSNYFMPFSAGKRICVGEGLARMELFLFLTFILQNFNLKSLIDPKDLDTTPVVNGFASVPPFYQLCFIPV
Cytochrome P450 2D6 (Homo sapiens), sequence (P10635 whole entry, looked up): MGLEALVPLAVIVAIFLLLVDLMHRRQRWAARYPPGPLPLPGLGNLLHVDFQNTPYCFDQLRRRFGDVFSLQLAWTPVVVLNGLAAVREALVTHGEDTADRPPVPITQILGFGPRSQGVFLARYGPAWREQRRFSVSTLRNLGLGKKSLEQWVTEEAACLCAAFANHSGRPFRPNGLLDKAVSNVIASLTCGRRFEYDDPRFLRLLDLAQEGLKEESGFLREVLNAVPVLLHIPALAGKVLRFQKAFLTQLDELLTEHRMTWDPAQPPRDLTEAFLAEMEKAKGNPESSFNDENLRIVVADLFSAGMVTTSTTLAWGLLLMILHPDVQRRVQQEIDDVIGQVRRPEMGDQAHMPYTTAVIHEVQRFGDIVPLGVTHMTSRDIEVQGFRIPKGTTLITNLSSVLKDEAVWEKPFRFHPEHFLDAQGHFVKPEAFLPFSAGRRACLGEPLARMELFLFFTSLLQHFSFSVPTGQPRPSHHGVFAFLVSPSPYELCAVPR
Cytochrome P450 3A4 (Homo sapiens), sequence (P08684 whole entry, looked up): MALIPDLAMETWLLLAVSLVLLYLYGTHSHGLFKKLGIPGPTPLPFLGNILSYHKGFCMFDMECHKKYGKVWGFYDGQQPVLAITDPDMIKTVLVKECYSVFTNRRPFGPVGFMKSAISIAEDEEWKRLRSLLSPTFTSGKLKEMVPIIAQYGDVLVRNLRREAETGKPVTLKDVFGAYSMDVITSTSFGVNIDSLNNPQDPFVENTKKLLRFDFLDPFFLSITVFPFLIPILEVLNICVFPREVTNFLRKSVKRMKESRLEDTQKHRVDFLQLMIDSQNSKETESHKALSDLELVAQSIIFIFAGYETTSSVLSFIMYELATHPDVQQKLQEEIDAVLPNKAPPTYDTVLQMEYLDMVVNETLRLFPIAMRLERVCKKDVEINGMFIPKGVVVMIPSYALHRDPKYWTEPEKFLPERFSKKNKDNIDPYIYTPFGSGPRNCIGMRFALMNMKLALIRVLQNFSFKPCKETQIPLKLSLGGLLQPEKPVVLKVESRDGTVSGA
Glucocorticoid receptor (Homo sapiens), sequence (P04150 whole entry, looked up, the tested form may be a part): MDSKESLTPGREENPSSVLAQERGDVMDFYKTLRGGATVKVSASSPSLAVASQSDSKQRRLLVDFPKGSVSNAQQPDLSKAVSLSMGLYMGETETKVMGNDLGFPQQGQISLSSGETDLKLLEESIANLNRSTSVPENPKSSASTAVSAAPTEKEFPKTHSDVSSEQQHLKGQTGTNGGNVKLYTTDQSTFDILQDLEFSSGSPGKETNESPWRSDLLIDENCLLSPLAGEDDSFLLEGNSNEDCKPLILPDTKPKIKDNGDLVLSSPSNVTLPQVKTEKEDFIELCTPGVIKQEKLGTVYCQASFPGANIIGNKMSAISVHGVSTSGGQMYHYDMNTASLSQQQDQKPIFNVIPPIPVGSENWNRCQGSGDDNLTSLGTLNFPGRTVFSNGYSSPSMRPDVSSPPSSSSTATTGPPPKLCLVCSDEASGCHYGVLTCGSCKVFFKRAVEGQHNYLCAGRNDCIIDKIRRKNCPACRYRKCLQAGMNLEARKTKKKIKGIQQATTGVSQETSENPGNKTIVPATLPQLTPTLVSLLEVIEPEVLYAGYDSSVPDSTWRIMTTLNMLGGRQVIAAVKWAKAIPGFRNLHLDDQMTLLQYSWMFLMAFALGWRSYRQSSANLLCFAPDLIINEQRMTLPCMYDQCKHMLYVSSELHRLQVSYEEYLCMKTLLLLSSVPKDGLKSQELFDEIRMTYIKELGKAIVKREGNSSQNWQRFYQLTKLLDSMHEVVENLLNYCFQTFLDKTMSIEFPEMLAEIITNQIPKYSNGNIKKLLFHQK
3',5'-cyclic-AMP phosphodiesterase 4B (Homo sapiens), sequence (Q07343 whole entry, looked up): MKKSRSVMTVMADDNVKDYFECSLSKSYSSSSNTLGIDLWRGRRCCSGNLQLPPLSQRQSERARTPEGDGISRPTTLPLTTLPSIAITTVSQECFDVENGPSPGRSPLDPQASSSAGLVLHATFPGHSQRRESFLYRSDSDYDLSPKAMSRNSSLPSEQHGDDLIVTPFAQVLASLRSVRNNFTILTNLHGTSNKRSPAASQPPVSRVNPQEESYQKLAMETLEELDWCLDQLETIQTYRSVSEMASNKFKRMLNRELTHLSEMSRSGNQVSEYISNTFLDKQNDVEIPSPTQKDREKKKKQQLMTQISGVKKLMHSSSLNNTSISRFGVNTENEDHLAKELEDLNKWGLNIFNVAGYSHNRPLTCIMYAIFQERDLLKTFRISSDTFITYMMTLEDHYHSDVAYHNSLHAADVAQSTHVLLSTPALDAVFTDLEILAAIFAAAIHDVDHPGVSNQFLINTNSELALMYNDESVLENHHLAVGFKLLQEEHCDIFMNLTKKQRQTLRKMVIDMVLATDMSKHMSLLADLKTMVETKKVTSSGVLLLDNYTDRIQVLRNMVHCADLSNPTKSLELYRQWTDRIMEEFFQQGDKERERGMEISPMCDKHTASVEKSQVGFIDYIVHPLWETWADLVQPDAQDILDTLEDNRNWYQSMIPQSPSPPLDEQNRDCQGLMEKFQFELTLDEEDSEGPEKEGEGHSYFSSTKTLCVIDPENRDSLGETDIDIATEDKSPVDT
Tumor susceptibility gene 101 protein (Homo sapiens), sequence (Q99816 whole entry, looked up, the tested form may be a part): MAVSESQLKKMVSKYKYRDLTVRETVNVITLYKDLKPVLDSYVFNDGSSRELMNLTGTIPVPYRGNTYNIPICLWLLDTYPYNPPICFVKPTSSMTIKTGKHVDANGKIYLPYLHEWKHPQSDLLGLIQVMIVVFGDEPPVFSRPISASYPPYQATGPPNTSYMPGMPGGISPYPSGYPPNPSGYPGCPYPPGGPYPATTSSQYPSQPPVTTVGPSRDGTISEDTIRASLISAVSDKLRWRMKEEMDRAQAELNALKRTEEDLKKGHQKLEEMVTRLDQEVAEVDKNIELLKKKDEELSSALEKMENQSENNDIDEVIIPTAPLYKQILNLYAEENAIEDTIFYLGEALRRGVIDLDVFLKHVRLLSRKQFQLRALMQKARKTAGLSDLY

Cc1ccc2[nH]c3c(N4CCN(Cc5ccccc5)CC4)ncnc3c2c1
Potency [1]: > 20.6 µM

N#Cc1c(N)nc(SCc2ccccn2)c(C#N)c1-c1cccs1
Potency [1]: > 20.6 µM

Cn1c(NCC(O)c2ccccc2)nc2c1c(=O)n(Cc1ccc(Cl)c(Cl)c1)c(=O)n2C (stereo not drawn)
Potency [1]: > 20.6 µM

Cn1c(N2CCN(c3ccccn3)CC2)nc2c1c(=O)n(Cc1ccc(Cl)cc1)c(=O)n2C
Potency [1]: > 20.6 µM

COc1cccc(-c2nnc3sc(-c4cccs4)nn23)c1
Potency [1]: > 20.6 µM

O=c1c(-c2ccc3c(c2)OCCO3)c(C(F)(F)F)oc2cc(O)cc(O)c12
Potency [1]: > 20.6 µM

N#Cc1nc(-c2cccs2)oc1NCc1ccc2c(c1)OCO2
Potency [1]: > 20.6 µM

CCOc1cccc(-c2nnc3sc(C4CCCCC4)nn23)c1
Potency [1]: > 20.6 µM

N#Cc1nc(-c2ccccc2Cl)oc1N1CCCCC1
Potency [1]: > 20.6 µM

OC1(c2cccc(C(F)(F)F)c2)CCN(c2ncnc3c2[nH]c2ccccc23)CC1
Potency [1]: > 20.6 µM

c1ccc2c(c1)CCN(c1ncnc3c1[nH]c1ccccc13)C2
Potency [1]: > 20.6 µM

Cc1ccc2[nH]c3c(N4CCN(Cc5ccc6c(c5)OCO6)CC4)ncnc3c2c1
Potency [1]: > 20.6 µM

CCC(=O)Oc1oc(-c2ccccc2)nc1C=Nc1ccccc1OC
Potency [1]: > 20.6 µM

Fc1ccc2[nH]c3c(N4CCN(Cc5ccc6c(c5)OCO6)CC4)ncnc3c2c1
Potency [1]: > 20.6 µM

Cc1oc2cc(O)cc(C)c2c(=O)c1-c1cnn(-c2ccccc2)c1
Potency [1]: > 20.6 µM

Cn1c(NCc2ccco2)nc2c1c(=O)n(Cc1ccc(Cl)c(Cl)c1)c(=O)n2C
Potency [1]: > 20.6 µM

Cc1oc2cc(O)ccc2c(=O)c1-c1cnn(-c2ccccc2)c1
Potency [1]: > 20.6 µM

O=C(NCc1ccccn1)c1coc(=O)c(Br)c1
Potency [1]: > 20.6 µM

Cc1ccccc1N1C(=O)CC(Sc2nnc(-c3ccccc3)o2)C1=O (stereo not drawn)
Potency [1]: > 20.6 µM

COc1cc([C@@H]2Oc3cc([C@H]4Oc5cc(O)cc(O)c5C(=O)[C@H]4O)ccc3O[C@H]2CO)ccc1O
Potency [1]: > 46 µM
Potency [2]: inactive
Potency [3]: inactive
Potency [4]: 2.51 µM (active)
Potency [5]: inactive
Potency [6]: inactive
outcome [7]: inactive

CCCCN(CCCC)c1nc2ccccc2nc1C(C#N)C(=O)NCCCOC (stereo not drawn)
Potency [1]: > 20.6 µM

CC(C)C[C@@H](CC(=O)N[C@@H](CCC(=O)O)CC(=O)O)NC(=O)[C@@H]1CCCC[C@H]1NC(=O)C[C@H](CCCN)NC(=O)C[C@H](Cc1c[nH]c2ccccc12)NC(=O)[C@@H]1CCCC[C@H]1N
Potency [8]: > 46 µM
Potency [2]: inactive
Potency [3]: inactive
Potency [4]: inactive
Potency [6]: inactive
Potency [9]: inactive

C=CCn1c(SCC(=O)c2ccc(NS(=O)(=O)c3ccccc3)cc2)nnc1-c1cccs1
Potency [1]: > 20.6 µM

NCCC[C@@H](CC(=O)N[C@@H]1CCCC[C@H]1C(=O)N[C@H](CC(=O)N[C@@H](CCC(=O)O)CC(=O)O)Cc1c[nH]c2ccccc12)NC(=O)C[C@H](Cc1ccccc1)NC(=O)[C@@H]1CCCC[C@H]1N
Potency [8]: > 46 µM
Potency [2]: inactive
Potency [3]: inactive
Potency [4]: inactive
Potency [6]: inactive
Potency [9]: inactive

CCN(CC)C(=O)c1sc2nc(-c3cccs3)cc(-c3cccs3)c2c1N
Potency [1]: > 20.6 µM
Potency [10]: inactive

COc1ccc(C(=O)[C@H]2[C@H]3[C@@H](C(=O)[C@@H]4OC[C@H]3O4)[C@H]3C=Cc4ccccc4N32)c(OC)c1
Potency [1]: > 46 µM
Potency [8]: > 46 µM
Potency [2]: inactive
Potency [3]: inactive
Potency [6]: inactive

C[C@@H]1C(=O)O[C@H]2[C@@H](O)[C@@]34[C@H]5C[C@H](C(C)(C)C)[C@@]36[C@H](OC(=O)[C@@H]6O)O[C@@]4(C(=O)O5)[C@@]12O
Potency [1]: > 46 µM
Potency [8]: > 46 µM
Potency [2]: inactive
Potency [3]: inactive

CN1C[C@H](C(=O)N[C@]2(C)O[C@@]3(O)[C@H]4CCCN4C(=O)[C@@H](Cc4ccccc4)N3C2=O)C[C@H]2c3cccc4[nH]cc(c34)C[C@@H]21
Potency [1]: > 46 µM
Potency [8]: > 46 µM
Potency [2]: inactive
Potency [3]: inactive

Oc1c(Cl)cc(Cl)cc1CNc1ccc(Br)cn1
Potency [1]: > 20.6 µM

OCc1ccncc1.OCc1ccncc1.[Cl][Pt]([Cl])([Cl])[Cl]
Potency [1]: > 46 µM
Potency [8]: > 9.22 µM
activity change, negative = inhibition [2]: 0.578% [at 11.4 µM]
Potency [3]: inactive

C=C1C[C@@]23C[C@]1(O)CC[C@@H]2[C@]12C=C[C@@H](O)[C@@](C)(C(=O)O1)[C@@H]2[C@@H]3C(=O)O
Potency [1]: > 46 µM
Potency [8]: > 46 µM
Potency [2]: inactive

O=C1C[C@H](c2ccccc2)Oc2cc(O)cc(O)c21
Potency [1]: > 46 µM
Potency [8]: > 46 µM
Potency [2]: inactive
Potency [3]: inactive
Potency [4]: 12.6 µM (active)
Potency [11]: 12.6 µM (active)
Potency [5]: inactive
Potency [6]: 20 µM (active)
Potency [9]: 0.631 µM (active)
outcome [7]: inactive

C=C/C(=C\C)C[C@@H](CC(=O)N[C@@H](CCC(=O)O)CC(=O)O)NC(=O)[C@@H]1CNCC[C@H]1NC(=O)C[C@@H](NC(=O)C[C@H](Cc1ccccc1)NC(=O)[C@@H]1CCCC[C@H]1N)C(C)C
Potency [8]: > 46 µM
Potency [2]: inactive
Potency [3]: inactive
Potency [4]: inactive
Potency [6]: inactive
Potency [9]: inactive

CC1(C)Cc2c(C#N)c(N3CCN(C(=O)c4ccco4)CC3)nc(Cc3ccccc3)c2CO1
Potency [1]: > 20.6 µM

Cc1ccc(N2C(=O)c3sc4nnc(C)c(=O)n4c3C2=O)cc1
Potency [1]: > 20.6 µM

O=c1cc(-c2ccccc2)oc2c1ccc1ccccc12
Potency [1]: > 46 µM
Potency [8]: > 46 µM
Potency [11]: 12.6 µM (active)
Potency [5]: inactive
Potency [9]: 2 µM (active)
outcome [7]: inactive

CC(C)C[C@@H](CC(=O)N[C@@H](CCC(=O)O)CC(=O)O)NC(=O)[C@@H]1CCCC[C@H]1NC(=O)C[C@@H](NC(=O)C[C@H](Cc1ccccc1)NC(=O)[C@@H]1CNCC[C@H]1N)C(C)C
Potency [8]: > 46 µM
Potency [2]: inactive
Potency [3]: inactive
Potency [4]: inactive
Potency [6]: inactive
Potency [9]: inactive
